The nature of this assay: chemical genetic growth profiling, strain panel (AID 1159580).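 Note: tested at 20 µM; growth read once vehicle control cultures reached saturation at 30 °C; 1 = growth at the plate median or of vehicle wells; lower values mean less growth of the strain.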 The following applies: S. cerevisiae deletion strains, growth OD.

We go through one compound from PubChem BioAssay AID1159580 (chemical genetic matrix, 2015).

About 2,000 (36%) of roughly 5,500 compounds were called active. Not shown: some 18% with an inconclusive outcome. Some of the results follow. Values without a mark were called inactive. Cut-off read from the data, not from the text of the source: active = normalized growth mostly below about 0.91 (no sharp cut-off); inconclusive = no clear call, values can overlap the other calls; inactive = mostly above about 0.92.

Regarding `C=C1C(=O)O[C@@H]2[C@H]3O[C@]3(C)CCC=C(C)CC[C@@H]12`, the normalized growth is, setting by setting: (locus YAL040C, strain CLN3, active compounds read low) 0.966; (locus YCL061C, strain MRC1 (second series), active compounds read low) 0.96; (locus YDR363W, strain ESC2, active compounds read low) 0.969; (locus YER002W, strain NOP16, active compounds read low) 0.981; (locus YGR229C, strain SMI1, active compounds read low) 0.822 (active); (locus YJR075W, strain HOC1, active compounds read low) 0.906 (active). In addition, the normalized growth runs as follows: (locus YMR307W, strain GAS1, active compounds read low) 0.766 (active); (locus YNL175C, strain NOP13, active compounds read low) 0.956; (locus YNL197C, strain WHI3, active compounds read low) 0.95; (locus YNL224C, strain SQS1, active compounds read low) 0.967; (locus YNL322C, strain KRE1, active compounds read low) 0.945; (locus YOR083W, strain WHI5 (second series), active compounds read low) 0.972. In addition, for the setting “locus YPL055C, strain LGE1, active compounds read low”, the normalized growth is 0.945.
